Laboratory results: PubChem BioAssay (EPA / NIEHS)
Inconclusive results are not listed. The source made the active and inactive calls. How the source made its calls: active means hit-call score of the fitted dose curve at least 0.9, where 1 is the maximum; inconclusive means response in the unintended direction; inactive means score below 0.9.

Experiment: CCTE_Deisenroth_AIME_384WELL_CTox_Inactive: Cytotoxicity Assessment (CTOX) in CCTE's 384-well Estrogen Receptor Transactivation Assay without AIME metabolic competence (metabolism negative), Deisenroth Lab (AID 2284039);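 further: cell viability via live-cell protease substrate cleaved to fluorescent probe; cells exposed 24 h to medium preincubated 2 h with alginate-water beads without S9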
Description: CCTE_Deisenroth_AIME_384WELL (AIME metabolism assay) is a cell-based, single-readout assay that uses VM7Luc4E2, a human mammary gland/breast cell line, with measurements taken at 24 hour after chemical dosing in a 384-well plate.CCTE_Deisenroth_AIME_384WELL_CTox_Inactive is one of four assay components measured or calculated from the CCTE_Deisenroth_AIME_384WELL assay. It is designed to make measurements of a protease substrate, a type of viability indicator, as detected with substrate cleavage to a fluorescent probe in living cells.CCTE_Deisenroth_AIME_384WELL_CTox_Inactive is a component of the CCTE_Deisenroth_AIME_384WELL assay that measures the effect of retroftting the VM7Luc ERTA assay with the Alginate Immobolization of Metabolic Enzymes (AIME) metabolism method. AIME is optimized to impart phase I hepatic metabolism using phenobarbital/beta-naphthoflavone induced hepatic S9 from male Sprague Dawley rats. Parent chemicals are incubated for 2 hours in the AIME assay prior to transfer to the VM7Luc ERTA assay plate. […] This endpoint evaluates cytotoxicity in metabolism negative mode. Using a type of flourescent probe in VM7Luc cells, loss-of-signal activity can be used to understand loss of viability. This assay endpoint, CCTE_Deisenroth_AIME_384WELL_CTox_Inactive, was analyzed with bidirectional fitting in the ERTA assay.
The AIME procedure consists of a preparative "pre-stamping" step using a barium chloride/poly-L-lysine (PLL) solution followed by "stamping" the lid in alginate-hepatic S9 (metabolism positive) or alginate-water (metabolism negative) to form microspheres. Once stamping is completed, the AIME lids are placed in duplicate microplates (metabolism positive or negative) containing chemical solutions and incubated for two hours to facilitate metabolic reactions. The conditioned medium, containing parent chemical or metabolites, is then transferred to the cell-based VM7Luc Estrogen Receptor Transactivation Assay (ERTA) for 24 hours. A typical experimental design tests a 10-point concentration series (0.002 - 200 uM) for 8 compounds (96-well format)1 or 32 compounds (384-well format)2 in single technical replicate. AIME assay controls include trans-stilbene (bioactivated control) and ethylparaben (bioinactivated control). ERTA assay plate controls include 17-beta estradiol (positive control) and DMSO (solvent control). Experiments typically comprise a minimum of four experimental replicates (n=4).

| SMILES | outcome | AC50 |
| --- | --- | --- |
| Cc1oc2c(NC(=O)c3c(Cl)cccc3Cl)cccc2c1C(C)(C)O | inactive |  |
| C[C@]12CC[C@@H]3c4ccc(O)cc4CC[C@H]3[C@@H]1CCC2=O | inactive |  |
| O=C(Nc1ccc(Cl)cc1)Nc1ccc(Cl)c(Cl)c1 |  | 0.393 µM (active) |
| CCN(CC)C(=O)c1cc(S(=O)(=O)Cc2ccccc2)c(N2CCC(c3ccccc3)CC2)cc1N(CC)CCN(C)C | inactive |  |
| Cc1cn([C@H]2C[C@H](N=[N+]=[N-])[C@@H](CO)O2)c(=O)[nH]c1=O | inactive |  |
| CC[C@H](NC(=O)c1cc(F)ccc1NS(=O)(=O)c1cccc2cccnc12)c1ccccc1 | inactive |  |
| c1ccc2ccccc2c1 | inactive |  |
| CC(O)CC(C)(C)O (configuration not stated) | inactive |  |
| CCCOC(=O)c1cc(O)c(O)c(O)c1 | inactive |  |
| Oc1ccccc1 | inactive |  |
| c1ccc2n[nH]nc2c1 | inactive |  |
| CCCCCCCCCCCO |  | 100 µM (active) |
| CC(C)(C)c1cc(/C=C2\SC(N)=NC2=O)cc(C(C)(C)C)c1O | inactive |  |
| C[C@]12CC[C@@H]3c4ccc(O)cc4CC[C@H]3[C@@H]1CC[C@H]2O | inactive |  |
| Cc1ncc(CO)c(CO)c1O | inactive |  |
| OCCO | inactive |  |
| CCCCCCCCCC(=O)O | inactive |  |
| CC1(C)NC(=O)N(c2ccc([N+](=O)[O-])c(C(F)(F)F)c2)C1=O | inactive |  |
| CO[C@H]1/C=C/O[C@@]2(C)Oc3c(C)c(O)c4c(O)c(c(/C=N/N5CCN(C)CC5)c(O)c4c3C2=O)NC(=O)/C(C)=C\C=C\[C@H](C)[C@H](O)[C@@H](C)[C@@H](O)[C@@H](C)[C@H](OC(C)=O)[C@@H]1C |  | 63.7 µM (active) |
| O=C(O)Cn1c(=O)n(Cc2ccc(Br)cc2F)c(=O)c2ccc(Cl)cc21 | inactive |  |
| CCCCCCCCOC(=O)c1cc(O)c(O)c(O)c1 |  | 19.8 µM (active) |
| Oc1ccc2ccccc2c1 | inactive |  |
